GPR151 ag: activators of human GPR151, primary screen, cell-based, PathHunter beta-arrestin, luminescence | activation, % at 11.2 µM | 1% of 650,000 active | G-protein coupled receptor 151 (Homo sapiens), Q8TDV0 | AID 1508602, 2020 | PathHunter beta-arrestin GPR151 cells; in the data active means activation above about 4.9%
Target sequence (Q8TDV0 whole entry, looked up): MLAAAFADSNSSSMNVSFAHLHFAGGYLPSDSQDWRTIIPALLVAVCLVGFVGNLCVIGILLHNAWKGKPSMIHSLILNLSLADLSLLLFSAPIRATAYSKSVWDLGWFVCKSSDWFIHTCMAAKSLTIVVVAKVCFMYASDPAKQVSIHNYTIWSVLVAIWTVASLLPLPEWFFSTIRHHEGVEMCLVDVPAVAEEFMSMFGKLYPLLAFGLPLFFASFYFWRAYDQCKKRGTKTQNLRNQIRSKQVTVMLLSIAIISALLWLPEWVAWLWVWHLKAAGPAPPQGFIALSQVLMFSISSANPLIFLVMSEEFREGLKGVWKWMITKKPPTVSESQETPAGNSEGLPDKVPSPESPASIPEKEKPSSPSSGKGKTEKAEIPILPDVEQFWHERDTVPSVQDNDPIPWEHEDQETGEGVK
MITF primary: MITF inhibitors, primary screen, biochemical, AlphaScreen, human; Microphthalmia-associated transcription factor (Homo sapiens), O75030; AlphaScreen MITF homodimerization, bead proximity signal; inhibition, % at 2.6 µM; 0.91% of 650,000 active; in the data active means inhibition above about 50%
TEAD-YAP block: TEAD-YAP interaction inhibition, primary screen, TEAD-YAP interaction inhibitor project, luminescence, HEK-TIYL cells; TEAD-Gal4/YAP UAS-luciferase luminescence; inhibition, % at 9.12 µM; 1.4% of 640,000 active; in the data active means inhibition above about 32%
FBW7 act: FBW7 E3 ligase activators, primary screen, biochemical, AlphaScreen, human; 0.13% of 650,000 active; normalized activity (activation), % at 26.1 µM; AlphaScreen FBW7–phospho-cyclin E peptide binding, activator screen; F-box/WD repeat-containing protein 7 (Homo sapiens), Q969H0; in the data active means normalized activity above about 1.9%;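 further: purified mutant Fbw7 with reduced substrate affinity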
GPR151 confirm: GPR151 activators, triplicate retest, confirmation, cell-based, PathHunter beta-arrestin, luminescence. shares compounds with GPR151 ag. GPR151 PathHunter beta-arrestin cells, 90 min; % of EA-reagent control over plate median. activation, % at 11.2 µM. 6,700 tested, under 10 active. AID 1508609, 2020;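 active means mean percent activation across replicates above the confirmation screen cutoff of 4.91%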
GPR119 ag: GPR119 activators in beta-arrestin cells, counter-screen for GPR151 activator project, cell-based, PathHunter beta-arrestin, luminescence, triplicate. shares compounds with GPR151 ag. 90 min; 0 = compound-well median, 100 = enzyme-acceptor control. activation, % at 11.2 µM. 0.3% of 6,700 active;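 active means mean percent activation in the counterscreen above 29.09%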;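 further: counterscreen on off-target GPR119 to flag nonselective hits from the GPR151 activator screen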
A number is an active result; 0 = inactive; - = no result given. A selection: hits, their analogues and other compounds. The true share with any hit is near 3.5%.

SMILES | GPR151 ag | MITF primary | TEAD-YAP block | FBW7 act | GPR151 confirm | GPR119 ag
CN(C)CCCNc1ccc(S(N)(=O)=O)cc1[N+](=O)[O-] | 5.7 | 0 | 0 | 0 | 0 | 0
CCOC(=O)c1ccc(COC(=O)c2cc(Br)ccc2NC(C)=O)cc1 | 6.3 | 0 | 0 | 0 | 0 | 0
CC1Cc2ccccc2N1S(=O)(=O)c1ccc(Br)c(C(=O)O)c1 (stereo not drawn) | 0 | 0 | 0 | 0 | - | -
COc1cc(OC)cc(C(=O)N(Cc2nc3ccccc3c(=O)[nH]2)Cc2cccs2)c1 | 0 | 0 | 0 | 0 | - | -
O=C(CCC1CCCN(C(=O)CC2CCCCC2)C1)N1CCN(c2ccccn2)CC1 (stereo not drawn) | 0 | 0 | 0 | 0 | - | -
COc1ccc(OC)c(N2CC(O)(c3ccc(OC)c(OC)c3)[N+]3=C2SCCC3)c1 (stereo not drawn) | 5.4 | 0 | 0 | 0 | 0 | 0
NC(=O)CSc1nnc(Cc2ccccc2)n1-c1ccc(F)cc1 | 6.0 | 0 | 0 | 0 | 0 | 0
CC1CN(CCOCCOc2ccc(Cl)c3ccccc23)CC(C)O1 (stereo not drawn) | 0 | 0 | 0 | 0 | - | -
Cc1ccccc1-n1ncc2c(=O)n(CC(=O)N3CCCc4ccccc43)cnc21 | 0 | 0 | 0 | 0 | - | -
Cc1ccc(N2CCN(S(=O)(=O)c3cc(C(=O)Nc4cc(Cl)cc(Cl)c4)ccc3F)CC2C)cc1 (stereo not drawn) | 5.7 | 0 | 0 | 0 | 0 | 0
CCOc1cc(/C=N/NS(C)(=O)=O)ccc1O | 9.0 | 0 | 0 | 0 | 0 | 0
COc1ccccc1-c1nnc(C2CCN(S(=O)(=O)c3ccccc3)CC2)o1 | 5.8 | 0 | 0 | 0 | 0 | 0
COCCCNC(=O)CCCCCn1c(=S)[nH]c2ccccc2c1=O | 0 | 0 | 0 | 0 | - | -
COc1ccc(/C=N/NC(=O)C(=O)Nc2ccc(C)cc2)cc1 | 0 | 0 | 0 | 0 | - | -
COc1cncc(-c2cnc(NC3CCOCC3)c3nccn23)c1 | 0 | 0 | 0 | 0 | - | -
COc1ccc(OC)c(/C=C2/NC(=O)N(Cc3ccc(Br)cc3)C2=O)c1 | 0 | 0 | 0 | 0 | - | -
CCCCN(CC)C(=O)NCc1noc2ccccc12 | 0 | 0 | 0 | 0 | - | -
Cc1ccc(C)c(NC(=O)CN(c2cccc(C)c2C)S(=O)(=O)c2ccccc2)c1 | 0 | 0 | 0 | 0 | - | -
C=CCNC(=O)c1cc(S(=O)(=O)N2CCC3(CC2)OCCO3)ccc1F | 0 | 0 | 0 | 0 | - | -
O=c1c2oc3ccccc3c2ncn1Cc1cccc(F)c1 | 0 | 0 | 0 | 0 | - | -
CCN1C(=O)/C(=C/c2ccc(I)o2)SC1=S | 0 | 0 | 0 | 0 | - | -
COc1ccc(N2CCN(Cc3cc(=O)c(OC)cn3CC(=O)Nc3ccc(C)cc3)CC2)cc1 | 0 | 0 | 0 | 0 | - | -
O=C(CSc1nc2cc(C(=O)NCC3CCCO3)ccc2c(=O)n1CC1CCCO1)NC1CCCCC1 (stereo not drawn) | 0 | 0 | 0 | 0 | - | -
COc1ccccc1NC(=O)C1=C(C)NC(SCC(=O)Nc2ccccc2)=C(C#N)C1c1ccco1 (stereo not drawn) | 0 | 0 | 0 | 0 | - | -
CCN(CC)c1ccc(Nc2nc(-c3c(C)nc4ccccn34)cs2)cc1 | 0 | 0 | 0 | 0 | - | -
SMILES | GPR151 ag | MITF primary | TEAD-YAP block | FBW7 act | GPR151 confirm | GPR119 ag
O=C1CCCCC(=O)N(c2ccccc2)c2ccccc21 | 0 | 0 | 0 | 0 | - | -
Cc1ccc(NC(=O)CCCCCN2C(=O)c3ccccc3C2=O)cc1 | 0 | 0 | 0 | 0 | - | -
COc1ccc(CCNC(=O)CN(c2ccc(Cl)cc2)S(=O)(=O)c2ccc(OC)cc2)cc1 | 0 | 0 | 0 | 0 | - | -
CCOC(=O)C1=C(C)NC2=C(C(=O)C(C(=O)OCC)C(c3ccccc3OC)C2)C1c1ccc(OCc2ccccc2)c(OC)c1 (stereo not drawn) | 8.7 | 0 | 0 | 0 | 0 | 0
CCC(=O)N1c2ccc(S(=O)(=O)N3CCN(c4ccccc4)CC3)cc2CC1C (stereo not drawn) | 0 | 0 | 0 | 0 | - | -
O=C1C2C3C=CC(C3)C2C(=O)N1Nc1c(Cl)cc(Cl)cc1Cl (stereo not drawn) | 6.6 | 0 | 0 | 0 | 0 | 0
Cc1sc2ncn(CC(=O)NCc3ccccn3)c(=O)c2c1C | 5.1 | 0 | 0 | 0 | 0 | 0

Bioassay records from PubChem.
